This is an account of results in ChEMBL document CHEMBL2218924, “A broad activity screen in support of a chemogenomic map for kinase signalling research and drug discovery” (Biochem J, 2013).

SMILES strings stand for the structures.

The target of assay [1] is Serine/threonine-protein kinase SIK1 (Homo sapiens) (UniProt P57059). Particulars: at 10 µM.
Assay [2] concerns the target SRSF protein kinase 1 (Homo sapiens) (UniProt Q96SB4). The following applies: at 1 µM.
Assay [3] shares this target. Particulars: at 10 µM.
Assay [4] has as its target SRSF protein kinase 2 (Homo sapiens) (UniProt P78362). Particulars: at 1 µM.
The target is the same in assay [5]. The following applies: at 10 µM.
Assay [6] concerns the target Serine/threonine-protein kinase 33 (Homo sapiens) (UniProt Q9BYT3). The following applies: at 10 µM.
For assay [7], the target named is Serine/threonine-protein kinase PLK2 (Homo sapiens) (UniProt Q9NYY3). Particulars: at 1 µM.
For assay [8] the target is unchanged. The following applies: at 10 µM.
Assay [9] addresses Tyrosine-protein kinase SYK (Homo sapiens) (UniProt P43405). Particulars: at 1 µM.
The target is the same in assay [10]. Particulars: at 10 µM.
In assay [11] the target is T1, Mitogen-activated protein kinase kinase kinase 7 (Homo sapiens) (UniProt O43318).
T1 sequence (whole entry): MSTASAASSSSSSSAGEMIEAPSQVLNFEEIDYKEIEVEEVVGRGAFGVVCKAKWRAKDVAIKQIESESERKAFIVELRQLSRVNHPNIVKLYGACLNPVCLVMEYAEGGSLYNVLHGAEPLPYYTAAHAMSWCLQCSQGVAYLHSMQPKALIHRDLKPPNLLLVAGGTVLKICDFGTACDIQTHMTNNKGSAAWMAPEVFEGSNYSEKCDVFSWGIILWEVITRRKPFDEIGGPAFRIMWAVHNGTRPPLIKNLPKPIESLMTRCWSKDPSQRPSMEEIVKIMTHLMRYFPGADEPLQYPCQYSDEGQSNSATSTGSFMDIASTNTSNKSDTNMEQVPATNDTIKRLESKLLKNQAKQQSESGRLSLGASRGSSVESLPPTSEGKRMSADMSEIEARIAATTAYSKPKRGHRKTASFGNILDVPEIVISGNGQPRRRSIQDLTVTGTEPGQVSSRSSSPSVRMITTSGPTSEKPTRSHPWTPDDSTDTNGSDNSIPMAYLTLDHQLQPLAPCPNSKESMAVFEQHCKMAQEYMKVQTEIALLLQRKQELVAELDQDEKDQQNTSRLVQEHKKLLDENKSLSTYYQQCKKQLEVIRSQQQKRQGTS
The following applies: at 1 µM.

The target of assay [12] is T1, Mitogen-activated protein kinase kinase kinase 7 (Homo sapiens). The following applies: at 10 µM.
Assay [13] deals with T2, Serine/threonine-protein kinase TAO1 (Homo sapiens) (UniProt Q7L7X3).
T2 sequence (whole entry): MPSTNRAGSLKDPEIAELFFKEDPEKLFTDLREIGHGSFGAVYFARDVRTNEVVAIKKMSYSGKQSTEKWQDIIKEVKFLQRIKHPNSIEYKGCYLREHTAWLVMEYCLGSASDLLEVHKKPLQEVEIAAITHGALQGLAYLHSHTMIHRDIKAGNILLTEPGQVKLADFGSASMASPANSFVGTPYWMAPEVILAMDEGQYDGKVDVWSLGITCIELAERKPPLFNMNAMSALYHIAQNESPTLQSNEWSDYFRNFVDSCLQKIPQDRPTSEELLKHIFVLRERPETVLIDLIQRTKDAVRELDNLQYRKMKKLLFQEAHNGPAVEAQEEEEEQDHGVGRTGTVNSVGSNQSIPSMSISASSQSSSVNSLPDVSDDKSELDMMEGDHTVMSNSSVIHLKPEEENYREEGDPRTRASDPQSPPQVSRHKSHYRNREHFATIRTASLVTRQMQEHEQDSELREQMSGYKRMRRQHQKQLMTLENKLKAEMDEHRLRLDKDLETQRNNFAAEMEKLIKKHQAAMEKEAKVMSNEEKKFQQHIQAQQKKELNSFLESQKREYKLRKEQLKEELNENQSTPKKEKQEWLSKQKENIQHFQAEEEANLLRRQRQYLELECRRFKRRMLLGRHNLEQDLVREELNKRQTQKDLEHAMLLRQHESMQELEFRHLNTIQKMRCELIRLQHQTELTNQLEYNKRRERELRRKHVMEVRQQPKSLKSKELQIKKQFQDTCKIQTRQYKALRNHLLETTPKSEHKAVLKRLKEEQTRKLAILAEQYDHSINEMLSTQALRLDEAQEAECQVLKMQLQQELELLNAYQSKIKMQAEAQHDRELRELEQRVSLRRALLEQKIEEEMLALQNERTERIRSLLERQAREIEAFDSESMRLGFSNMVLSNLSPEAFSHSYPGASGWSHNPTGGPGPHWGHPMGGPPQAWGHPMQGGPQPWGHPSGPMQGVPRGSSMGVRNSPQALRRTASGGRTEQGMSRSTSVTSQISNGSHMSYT
Particulars: at 1 µM.

Assay [14] addresses T2, Serine/threonine-protein kinase TAO1 (Homo sapiens). The following applies: at 10 µM.
Assay [15] deals with T3, Serine/threonine-protein kinase TAO2 (Homo sapiens) (UniProt Q9UL54).
T3 sequence (whole entry): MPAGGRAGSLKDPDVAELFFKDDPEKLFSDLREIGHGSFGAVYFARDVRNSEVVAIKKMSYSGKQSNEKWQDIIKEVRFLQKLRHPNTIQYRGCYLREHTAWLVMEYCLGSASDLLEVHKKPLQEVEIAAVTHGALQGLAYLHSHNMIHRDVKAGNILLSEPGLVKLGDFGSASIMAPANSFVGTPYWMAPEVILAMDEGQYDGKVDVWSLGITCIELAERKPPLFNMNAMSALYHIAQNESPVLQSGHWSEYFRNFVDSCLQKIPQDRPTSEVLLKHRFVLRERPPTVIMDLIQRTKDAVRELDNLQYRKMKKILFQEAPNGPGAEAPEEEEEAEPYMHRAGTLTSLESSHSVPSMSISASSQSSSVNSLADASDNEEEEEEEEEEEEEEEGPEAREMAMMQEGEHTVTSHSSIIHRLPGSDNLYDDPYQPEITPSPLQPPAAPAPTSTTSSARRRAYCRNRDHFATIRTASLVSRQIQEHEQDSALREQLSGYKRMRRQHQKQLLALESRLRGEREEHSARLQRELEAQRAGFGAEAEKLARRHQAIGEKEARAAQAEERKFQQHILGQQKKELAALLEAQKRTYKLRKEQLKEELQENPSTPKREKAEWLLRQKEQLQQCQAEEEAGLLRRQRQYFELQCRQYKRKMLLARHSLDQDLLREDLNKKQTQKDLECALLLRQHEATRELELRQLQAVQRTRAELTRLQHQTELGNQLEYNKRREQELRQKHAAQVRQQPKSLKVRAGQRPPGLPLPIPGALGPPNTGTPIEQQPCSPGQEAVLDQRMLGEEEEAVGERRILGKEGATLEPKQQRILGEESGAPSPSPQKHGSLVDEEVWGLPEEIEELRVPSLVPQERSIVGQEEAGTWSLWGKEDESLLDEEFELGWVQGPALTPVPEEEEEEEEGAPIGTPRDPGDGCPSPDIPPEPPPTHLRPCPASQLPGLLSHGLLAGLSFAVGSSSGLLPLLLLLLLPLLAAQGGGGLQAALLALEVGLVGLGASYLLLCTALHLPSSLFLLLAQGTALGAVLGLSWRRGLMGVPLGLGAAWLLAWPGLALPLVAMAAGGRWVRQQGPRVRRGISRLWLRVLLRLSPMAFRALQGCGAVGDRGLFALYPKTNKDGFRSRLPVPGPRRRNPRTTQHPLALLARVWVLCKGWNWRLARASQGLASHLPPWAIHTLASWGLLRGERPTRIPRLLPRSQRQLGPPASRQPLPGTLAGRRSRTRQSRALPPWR
The following applies: at 1 µM.

Assay [16] addresses T3, Serine/threonine-protein kinase TAO2 (Homo sapiens). Particulars: at 10 µM.
The target of assay [17] is T4, Serine/threonine-protein kinase TAO3 (Homo sapiens) (UniProt Q9H2K8).
T4 sequence (whole entry): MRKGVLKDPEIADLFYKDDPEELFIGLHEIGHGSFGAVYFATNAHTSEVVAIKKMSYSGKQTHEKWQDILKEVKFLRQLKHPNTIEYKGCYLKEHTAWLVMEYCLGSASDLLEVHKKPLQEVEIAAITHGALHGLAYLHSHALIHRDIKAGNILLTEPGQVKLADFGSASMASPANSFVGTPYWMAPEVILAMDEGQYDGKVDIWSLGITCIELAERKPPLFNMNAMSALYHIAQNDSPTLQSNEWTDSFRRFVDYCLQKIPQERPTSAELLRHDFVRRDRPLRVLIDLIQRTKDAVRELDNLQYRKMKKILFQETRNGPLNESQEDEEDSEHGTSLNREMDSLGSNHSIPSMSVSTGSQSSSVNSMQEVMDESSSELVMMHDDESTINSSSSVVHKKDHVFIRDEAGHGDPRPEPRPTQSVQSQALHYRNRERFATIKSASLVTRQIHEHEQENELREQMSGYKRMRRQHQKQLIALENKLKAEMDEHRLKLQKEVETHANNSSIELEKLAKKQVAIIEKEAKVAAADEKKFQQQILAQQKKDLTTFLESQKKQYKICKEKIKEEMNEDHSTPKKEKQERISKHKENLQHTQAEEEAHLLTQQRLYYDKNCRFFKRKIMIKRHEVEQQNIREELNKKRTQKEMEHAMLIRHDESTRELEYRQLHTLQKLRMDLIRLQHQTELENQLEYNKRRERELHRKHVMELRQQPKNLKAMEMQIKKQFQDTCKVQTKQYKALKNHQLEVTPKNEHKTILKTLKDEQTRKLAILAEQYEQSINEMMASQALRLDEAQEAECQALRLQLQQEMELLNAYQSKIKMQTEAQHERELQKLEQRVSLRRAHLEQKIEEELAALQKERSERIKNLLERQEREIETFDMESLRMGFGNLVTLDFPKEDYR
The following applies: at 1 µM.

For assay [18], the target named is T4, Serine/threonine-protein kinase TAO3 (Homo sapiens). Particulars: at 10 µM.
Assay [19] concerns the target T5, Serine/threonine-protein kinase TBK1 (Homo sapiens) (UniProt Q9UHD2).
T5 sequence (whole entry): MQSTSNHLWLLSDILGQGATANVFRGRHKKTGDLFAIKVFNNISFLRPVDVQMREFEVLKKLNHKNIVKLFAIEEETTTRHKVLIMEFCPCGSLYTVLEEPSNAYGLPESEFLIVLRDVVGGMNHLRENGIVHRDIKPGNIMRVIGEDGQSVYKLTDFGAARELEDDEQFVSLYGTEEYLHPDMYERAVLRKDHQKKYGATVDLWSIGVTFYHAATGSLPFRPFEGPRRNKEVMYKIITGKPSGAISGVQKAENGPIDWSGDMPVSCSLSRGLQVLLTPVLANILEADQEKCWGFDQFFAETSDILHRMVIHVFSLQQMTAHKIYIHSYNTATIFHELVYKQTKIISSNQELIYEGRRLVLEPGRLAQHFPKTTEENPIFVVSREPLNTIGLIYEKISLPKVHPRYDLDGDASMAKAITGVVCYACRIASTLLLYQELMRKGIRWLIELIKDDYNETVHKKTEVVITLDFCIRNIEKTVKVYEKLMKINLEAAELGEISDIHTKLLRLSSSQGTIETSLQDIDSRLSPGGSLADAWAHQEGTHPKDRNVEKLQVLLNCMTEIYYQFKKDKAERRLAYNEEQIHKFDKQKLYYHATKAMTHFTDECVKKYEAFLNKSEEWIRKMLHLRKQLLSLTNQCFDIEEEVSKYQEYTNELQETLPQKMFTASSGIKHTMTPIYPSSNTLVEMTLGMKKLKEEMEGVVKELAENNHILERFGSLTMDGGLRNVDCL
Particulars: at 1 µM.

The target of assay [20] is Serine/threonine-protein kinase 33 (Homo sapiens) (UniProt Q9BYT3). Particulars: at 1 µM.
Sequence of Serine/threonine-protein kinase 33 (Homo sapiens) (Q9BYT3 whole entry, looked up): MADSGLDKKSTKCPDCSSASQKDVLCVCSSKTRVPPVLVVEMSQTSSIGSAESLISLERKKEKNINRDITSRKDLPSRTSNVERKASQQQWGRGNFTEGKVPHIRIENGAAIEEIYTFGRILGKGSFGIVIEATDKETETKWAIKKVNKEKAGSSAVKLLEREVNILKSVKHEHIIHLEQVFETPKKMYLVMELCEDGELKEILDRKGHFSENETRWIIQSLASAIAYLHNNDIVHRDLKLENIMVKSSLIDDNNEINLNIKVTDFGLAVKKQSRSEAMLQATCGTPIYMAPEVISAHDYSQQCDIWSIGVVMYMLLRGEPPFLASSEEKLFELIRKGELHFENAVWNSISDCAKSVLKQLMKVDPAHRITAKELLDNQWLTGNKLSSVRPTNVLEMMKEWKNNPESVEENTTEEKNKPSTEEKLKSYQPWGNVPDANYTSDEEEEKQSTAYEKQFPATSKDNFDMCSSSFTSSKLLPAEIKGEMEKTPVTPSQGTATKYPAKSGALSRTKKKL

Sequence of Serine/threonine-protein kinase SIK1 (Homo sapiens) (P57059 whole entry): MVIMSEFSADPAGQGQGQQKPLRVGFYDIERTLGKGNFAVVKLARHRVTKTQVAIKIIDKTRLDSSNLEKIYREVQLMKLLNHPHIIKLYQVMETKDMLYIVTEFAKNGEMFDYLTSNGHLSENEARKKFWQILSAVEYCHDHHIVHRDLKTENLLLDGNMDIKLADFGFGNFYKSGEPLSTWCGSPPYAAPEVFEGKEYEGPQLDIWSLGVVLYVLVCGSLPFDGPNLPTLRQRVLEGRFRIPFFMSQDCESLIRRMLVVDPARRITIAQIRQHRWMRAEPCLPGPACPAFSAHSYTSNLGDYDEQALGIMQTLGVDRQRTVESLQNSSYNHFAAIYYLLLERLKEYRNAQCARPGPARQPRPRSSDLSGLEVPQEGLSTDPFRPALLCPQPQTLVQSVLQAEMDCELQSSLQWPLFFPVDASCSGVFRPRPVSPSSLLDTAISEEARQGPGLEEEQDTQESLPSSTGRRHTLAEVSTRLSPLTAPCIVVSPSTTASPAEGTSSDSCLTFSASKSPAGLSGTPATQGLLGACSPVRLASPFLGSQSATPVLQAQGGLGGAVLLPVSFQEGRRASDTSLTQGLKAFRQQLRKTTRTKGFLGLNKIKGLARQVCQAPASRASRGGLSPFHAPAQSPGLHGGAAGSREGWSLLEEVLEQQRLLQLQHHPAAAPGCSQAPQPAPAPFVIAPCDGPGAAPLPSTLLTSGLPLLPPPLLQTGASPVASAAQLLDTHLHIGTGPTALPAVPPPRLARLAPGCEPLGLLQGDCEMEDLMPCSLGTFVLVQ
Sequence of Serine/threonine-protein kinase PLK2 (Homo sapiens) (Q9NYY3 whole entry, looked up): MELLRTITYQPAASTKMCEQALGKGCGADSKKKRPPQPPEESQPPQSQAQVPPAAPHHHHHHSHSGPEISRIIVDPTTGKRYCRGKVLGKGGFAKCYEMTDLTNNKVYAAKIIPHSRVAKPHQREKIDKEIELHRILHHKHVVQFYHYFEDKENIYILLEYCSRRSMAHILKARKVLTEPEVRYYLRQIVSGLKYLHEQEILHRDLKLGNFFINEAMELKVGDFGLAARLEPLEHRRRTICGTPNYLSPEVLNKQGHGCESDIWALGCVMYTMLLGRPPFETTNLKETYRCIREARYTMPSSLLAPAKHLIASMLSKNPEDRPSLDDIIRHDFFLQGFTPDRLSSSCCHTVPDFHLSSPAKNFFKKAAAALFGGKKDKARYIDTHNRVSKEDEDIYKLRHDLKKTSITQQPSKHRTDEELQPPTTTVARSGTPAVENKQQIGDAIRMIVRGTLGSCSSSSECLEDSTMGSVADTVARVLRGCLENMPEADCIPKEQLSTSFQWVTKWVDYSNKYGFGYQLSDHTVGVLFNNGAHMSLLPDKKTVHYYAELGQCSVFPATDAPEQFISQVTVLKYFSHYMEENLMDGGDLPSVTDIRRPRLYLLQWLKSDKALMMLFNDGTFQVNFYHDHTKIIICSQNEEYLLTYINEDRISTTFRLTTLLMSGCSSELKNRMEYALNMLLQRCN
Sequence of SRSF protein kinase 1 (Homo sapiens) (Q96SB4 whole entry): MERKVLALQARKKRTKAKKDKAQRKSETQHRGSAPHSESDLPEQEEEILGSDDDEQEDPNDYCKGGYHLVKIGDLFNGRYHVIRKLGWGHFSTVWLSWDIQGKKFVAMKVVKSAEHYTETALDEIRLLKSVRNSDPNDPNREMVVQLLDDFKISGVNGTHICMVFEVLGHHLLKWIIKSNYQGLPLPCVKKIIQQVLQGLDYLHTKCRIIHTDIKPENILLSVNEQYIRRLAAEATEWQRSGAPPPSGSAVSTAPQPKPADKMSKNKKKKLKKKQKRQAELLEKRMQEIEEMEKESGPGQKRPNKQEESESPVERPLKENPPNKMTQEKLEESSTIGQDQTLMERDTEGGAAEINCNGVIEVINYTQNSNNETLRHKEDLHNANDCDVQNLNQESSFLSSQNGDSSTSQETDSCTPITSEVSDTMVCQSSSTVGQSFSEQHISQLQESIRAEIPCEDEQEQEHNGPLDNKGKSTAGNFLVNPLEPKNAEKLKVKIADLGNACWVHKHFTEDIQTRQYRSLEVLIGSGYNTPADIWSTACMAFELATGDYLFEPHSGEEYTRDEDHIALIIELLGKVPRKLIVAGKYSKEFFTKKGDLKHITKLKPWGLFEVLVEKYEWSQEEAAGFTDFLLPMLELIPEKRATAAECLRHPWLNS
Sequence of SRSF protein kinase 2 (Homo sapiens) (P78362 whole entry, looked up): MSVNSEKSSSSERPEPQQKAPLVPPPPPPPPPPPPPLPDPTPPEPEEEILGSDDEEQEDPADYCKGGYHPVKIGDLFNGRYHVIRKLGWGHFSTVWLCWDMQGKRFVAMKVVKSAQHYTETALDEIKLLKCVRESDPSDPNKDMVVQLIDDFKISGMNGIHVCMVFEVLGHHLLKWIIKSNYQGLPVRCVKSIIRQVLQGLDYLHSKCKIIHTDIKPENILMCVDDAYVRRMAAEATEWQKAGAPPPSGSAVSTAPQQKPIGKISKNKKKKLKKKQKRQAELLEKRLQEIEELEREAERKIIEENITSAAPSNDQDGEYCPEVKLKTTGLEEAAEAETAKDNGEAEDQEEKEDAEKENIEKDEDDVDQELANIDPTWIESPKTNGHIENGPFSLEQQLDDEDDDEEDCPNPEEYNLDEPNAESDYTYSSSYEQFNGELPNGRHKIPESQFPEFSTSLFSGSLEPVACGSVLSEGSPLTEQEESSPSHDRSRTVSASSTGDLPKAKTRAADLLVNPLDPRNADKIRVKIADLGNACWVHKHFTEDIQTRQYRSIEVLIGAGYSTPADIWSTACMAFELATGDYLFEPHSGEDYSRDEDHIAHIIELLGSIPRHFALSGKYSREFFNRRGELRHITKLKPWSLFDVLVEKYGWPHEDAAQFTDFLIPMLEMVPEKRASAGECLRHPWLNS

Take `CCOc1cc2ncnc(Nc3cccc(Br)c3)c2cc1OCC`: the residual activity in [1] stood at 102%; in assay [2], 83%; in [3] it was 91%; in assay [4] it was 102%; in [5], 91%; in assay [6], 92%. For the same compound, the residual activity in [7] was 99%; in assay [8], 88%; in assay [9] it was 111%; in [10], 58%; in assay [11] it was 95%; in [12] it was 83%. The residual activity in assay [13] worked out at 86%; in assay [14], 73%; in assay [15] it was 101%; in [16], 84%; in assay [17] it was 100%; in [18], 81%. In [19], the residual activity was 70%.
In the case of `N#CCCc1ccc2c(c1)-c1[nH]c3ccc([N+](=O)[O-])cc3c1CC(=O)N2`, the residual activity stood at 100% in [20]; 52% in [6]; 56% in [9]; 41% in assay [10]; 57% in assay [11]; 21% in assay [12]. Also, the residual activity in assay [13] came out at 58%; in [14] it was 24%; in assay [15], 64%; in [16] it was 52%; in assay [17] it was 56%; in assay [18], 41%. In addition, in assay [19], the residual activity turned out to be 38%.
Turning to `CN(C)c1ccc(/C=C2\C(=O)Nc3ccccc32)cc1`, the residual activity came out at 88% in assay [1]; 97% in [2]; 101% in assay [3]; 108% in assay [4]; 85% in [5]; 78% in assay [6]. For the same compound, the residual activity in assay [7] is 106%; in assay [8], 98%; in assay [9], 123%; in [10], 91%; in assay [11] it was 100%; in [12], 81%. The residual activity in assay [13] is 113%; in assay [14], 90%; in assay [15], 99%; in [16] it was 89%; in assay [17], 100%; in [18] it was 91%. The residual activity in assay [19] was found to be 81%.
Consider `O=C1c2ccccc2-[n+]2ccc3c([nH]c4ccccc43)c21`, for which the residual activity in [1] turned out to be 104%; in assay [2] it was 90%; in assay [3], 93%; in [4], 101%; in assay [5], 87%; in assay [20], 86%. The residual activity was 86% in [6]; 95% in assay [7]; 101% in assay [8]; 93% in assay [9]; 90% in assay [10]; 93% in [11]. Further, the residual activity in assay [12] amounted to 82%; in assay [13], 96%; in assay [14], 86%; in assay [16] it was 90%; in assay [17], 89%; in assay [18], 90%. The residual activity in assay [19] is 58%.
